Screens deposited in PubChem by several laboratories.
ADAM17 inh: ADAM17 inhibitors, primary screen, biochemical, QFRET. recombinant ADAM17, EDANS/DABCYL FRET peptide cleavage. Disintegrin and metalloproteinase domain-containing protein 17 (Homo sapiens), P78536. inhibition, % at 6.95 µM. hit rate 0.83% among 370,000;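 active = inhibition above the mean of compounds lying between control limits plus 3 SD, set per campaign, cut at about 8.5% in these data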;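 also: 0% = DMSO-only wells as the low control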
Target sequence (P78536 215-824 limits assumed): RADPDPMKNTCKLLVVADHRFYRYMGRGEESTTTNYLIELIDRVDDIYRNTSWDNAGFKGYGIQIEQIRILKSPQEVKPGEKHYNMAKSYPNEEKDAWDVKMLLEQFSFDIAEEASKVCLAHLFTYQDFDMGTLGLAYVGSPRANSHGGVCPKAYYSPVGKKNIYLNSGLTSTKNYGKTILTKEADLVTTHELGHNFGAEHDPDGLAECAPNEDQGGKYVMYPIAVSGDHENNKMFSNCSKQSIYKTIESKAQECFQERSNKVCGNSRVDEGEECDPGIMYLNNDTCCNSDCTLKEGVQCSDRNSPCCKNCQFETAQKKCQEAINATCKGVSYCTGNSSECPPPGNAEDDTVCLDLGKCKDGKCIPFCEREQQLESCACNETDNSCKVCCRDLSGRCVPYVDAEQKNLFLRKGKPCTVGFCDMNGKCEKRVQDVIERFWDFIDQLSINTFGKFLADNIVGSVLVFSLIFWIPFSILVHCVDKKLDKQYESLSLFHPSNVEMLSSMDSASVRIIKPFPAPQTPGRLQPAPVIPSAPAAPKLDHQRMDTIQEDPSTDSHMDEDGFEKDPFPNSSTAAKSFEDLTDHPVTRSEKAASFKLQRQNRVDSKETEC
HGIII-sPLA2 inh: human group III sPLA2 inhibitors, primary screen, biochemical, QFRET, BODIPY PC-A2 liposome substrate; hit rate 0.56% among 370,000; inhibition, % at 12.2 µM; QFRET BODIPY PC-A2 liposome hydrolysis, fluorescence;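 active = inhibition above mean plus 3 SD of compounds lying within the high and low control bounds, cut at about 19% in these data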;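 also: 0% = median of test compound wells and 100% = no enzyme DMSO wells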
ADAM10 inh: human ADAM10 inhibitors, primary screen, biochemical, QFRET, HTS. Disintegrin and metalloproteinase domain-containing protein 10 (Homo sapiens), O14672. recombinant ADAM10, EDANS/DABCYL FRET peptide cleavage, 3 h. inhibition, % at 7 µM. hit rate 0.62% among 370,000. AID 720582, 2013;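 active = inhibition above a per-campaign cutoff equal to the mean of compounds falling between control-based bounds plus 3 SD, cut at about 20% in these data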;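 also: 0% = DMSO wells while the 100% control is not disclosed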
proKLK7 act: proKLK7 zymogen activators, primary screen, biochemical, fluorescence intensity; Kallikrein-7 (Homo sapiens), P49862; purified proKLK7, EDANS-DABCYL substrate fluorescence; 100% is mature enzyme control, 0% vehicle; activation, % at 7 µM; hit rate 0.9% among 370,000;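 active = activation above the mean of all tested compounds plus 3 SD, computed per campaign excluding outliers beyond control limits, cut at about 13% in these data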
CendR NRP1 mod: modulators of CendR peptide binding to NRP-1, primary screen, biochemical, fluorescence polarization, uHTS; Neuropilin-1 (Homo sapiens), O14786; hit rate 0.85% among 360,000; inhibition, % at 25 µM; AID 602438, 2012; FAM-RPARPAR peptide binding to NRP-1;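 active = inhibition or corrected inhibition above about 18%, plus a signal ratio from 0.5 to 1.5, limit read from the data, passing the limit was not always enough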
ADAM10 confirm: human ADAM10 inhibitors, confirmation, biochemical, QFRET, triplicate; shares compounds with ADAM10 inh; ADAM10 QFRET peptide cleavage, EDANS fluorescence; inhibition, % at 6.95 µM; hit rate 1% among 2,100;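 active = inhibition above about 20% chosen separately for each screening run, limit read from the data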;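 also: 0% = DMSO wells and 100% = marimastat wells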
ADAM17 ctr: ADAM17 inhibitors, counter-screen for ADAM10 exosite inhibitor project, biochemical, QFRET, high throughput; hit rate 0.5% among 2,100; shares compounds with ADAM10 inh; inhibition, % at 6.95 µM; ADAM17 QFRET peptide cleavage, EDANS fluorescence;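 active = mean triplicate inhibition above the solvent-only control wells' mean plus 3 SD, cut at about 12% in these data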;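 also: 0% = DMSO wells and 100% = marimastat wells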
Starred values were filed as active, the others as inactive. Compounds with a hit are over-represented: about 3.4% of the library has one in this group of screens.

`COc1ccc(C=C(C(C)=O)C(=O)c2ccccc2)cc1` gave ADAM17 inh 1, HGIII-sPLA2 inh 2, ADAM10 inh 4, proKLK7 act 0 and CendR NRP1 mod -4.
Screening C=C(C)COc1ccc(-c2[nH]ncc2Oc2ccc(OC)cc2)c(O)c1 returned ADAM17 inh 7, HGIII-sPLA2 inh -58, ADAM10 inh 21*, proKLK7 act 0, CendR NRP1 mod 6, ADAM10 confirm 12 and ADAM17 ctr 4.
For CCCCc1nnc(NC(=O)CN2C(=O)c3ccccc3C2=O)s1 the results were ADAM17 inh -3, HGIII-sPLA2 inh -1, ADAM10 inh -4, proKLK7 act 0 and CendR NRP1 mod 8.
CC1(C(=O)N2CCC(Oc3cccnc3)CC2)CC1 was read as ADAM17 inh -2, HGIII-sPLA2 inh 3, ADAM10 inh 2 and proKLK7 act 0.
O=[N+]([O-])c1ccccc1C1Nc2cccc3cccc(c23)N1 was read as ADAM17 inh 0, HGIII-sPLA2 inh 1, ADAM10 inh 4, proKLK7 act -1 and CendR NRP1 mod 17.
`O=C(Nc1cccc(-c2cn3cccnc3n2)c1)c1ccco1` gave CendR NRP1 mod -4.
For CCc1ccc(NSc2ccccc2[N+](=O)[O-])cc1 the results were ADAM17 inh 8, HGIII-sPLA2 inh 13, ADAM10 inh 20*, proKLK7 act 0, CendR NRP1 mod 1, ADAM10 confirm 6 and ADAM17 ctr 2.
Nc1[nH]c(C(=O)c2ccccc2)c(-c2ccc3c(c2)OCO3)c1C(=O)NCCc1c[nH]c2ccccc12 was read as ADAM17 inh 8, HGIII-sPLA2 inh -34, ADAM10 inh 27*, proKLK7 act 1, ADAM10 confirm 6 and ADAM17 ctr 3.
`COc1ccc(C2(c3ccc(OC)cc3)NC(=O)N(CC(=O)Nc3ccc(OC(F)F)cc3)C2=O)cc1` gave ADAM17 inh 6, HGIII-sPLA2 inh -24, ADAM10 inh 31*, proKLK7 act -1, CendR NRP1 mod 3, ADAM10 confirm 9 and ADAM17 ctr 2.
`COc1ccc(NC(=O)CC2C(=O)N(CCc3ccccc3)C(=S)N2Cc2cccnc2)cc1` (stereo not given) gave ADAM17 inh 6, HGIII-sPLA2 inh -17, ADAM10 inh 22*, proKLK7 act 0, CendR NRP1 mod -5, ADAM10 confirm 4 and ADAM17 ctr 1.
C[C@@H]1OCN(C)[C@H]2C[C@H]3c4[nH]c5cccc(-c6ccccc6)c5c4CCN3C[C@@H]12 was read as ADAM17 inh -32, HGIII-sPLA2 inh -6, ADAM10 inh -101 and proKLK7 act -2.
CCOC(=O)c1c[nH]c2ccc3ccccc3c2c1=O was read as ADAM17 inh -1, HGIII-sPLA2 inh -5, ADAM10 inh 0, proKLK7 act 0 and CendR NRP1 mod 1.
CC(C)(C)S(=O)N1Cc2cc(C(=O)NCc3ccc4c(c3)OCO4)nc(-c3cccc(-c4ccncc4)c3)c2[C@H]1CCO (stereo not given in full) was read as ADAM17 inh 0, HGIII-sPLA2 inh -10, ADAM10 inh -16, proKLK7 act 1 and CendR NRP1 mod 1.
`CCOC(=O)C(Cc1ccnc2ccccc12)=NO` gave ADAM17 inh 1, HGIII-sPLA2 inh -22, ADAM10 inh 20*, proKLK7 act 0, CendR NRP1 mod 0, ADAM10 confirm -1 and ADAM17 ctr -1.
CCOc1ccc(-c2[nH]ncc2Oc2ccccc2OCC)c(O)c1 was read as ADAM17 inh 7, HGIII-sPLA2 inh -60, ADAM10 inh 26*, proKLK7 act 0, CendR NRP1 mod -4, ADAM10 confirm 8 and ADAM17 ctr 2.
`C[C@H]1CCCCO[C@H](CN(C)C(=O)Nc2ccc(F)cc2)[C@@H](C)CN([C@@H](C)CO)C(=O)c2cc(NC(=O)Nc3ccc4c(c3)OCO4)ccc2O1` gave ADAM17 inh 8, HGIII-sPLA2 inh -31, ADAM10 inh 23*, proKLK7 act 0, CendR NRP1 mod 2, ADAM10 confirm 10 and ADAM17 ctr 3.
C[C@H](NC(=O)c1nc[nH]c1C(=O)N[C@@H](CCCCNC(=O)OC(C)(C)C)C(=O)OC(C)(C)C)C(=O)OC(C)(C)C was read as ADAM17 inh 7, HGIII-sPLA2 inh -15, ADAM10 inh 11, proKLK7 act 0 and CendR NRP1 mod 8.
For Cc1cc(C)cc(N2C(=O)CC(n3nc(C)cc3C)C2=O)c1 (stereo not given) the results were ADAM17 inh 2, HGIII-sPLA2 inh 6, ADAM10 inh -3, proKLK7 act 0 and CendR NRP1 mod 4.
`Cc1ccccc1N=Nc1c(C)[nH]n(C(N)=S)c1=O` gave ADAM17 inh 5, HGIII-sPLA2 inh 5, ADAM10 inh 17, proKLK7 act 1 and CendR NRP1 mod 1.
Screening Cc1ccc(CN2C(=O)CCC2(C)c2nnnn2-c2c(C)cccc2C)cc1 (stereo not given) returned ADAM17 inh -1, HGIII-sPLA2 inh 3, ADAM10 inh -10, proKLK7 act -1 and CendR NRP1 mod 7.
`C[C@@H]1[C@@H](c2ccccc2)c2cc3ccccc3nc2C(=O)C[C@@H]1C(=O)N1CCCC1` gave ADAM17 inh -5, HGIII-sPLA2 inh -6, ADAM10 inh -17 and proKLK7 act 0.
For COc1ccc(CNC(=O)[C@H](NC(=O)C2CCN(C(=O)[C@@H](N)CCSC)CC2)C(C)C)cc1 the results were ADAM17 inh -1, HGIII-sPLA2 inh 2, ADAM10 inh 82*, proKLK7 act 0, CendR NRP1 mod -1, ADAM10 confirm -1 and ADAM17 ctr 0.
Screening COC(=O)[C@]12C[C@H](CC(=O)NCC34CC5CC(CC(C5)C3)C4)C(=O)N(Cc3ccco3)C1=C[C@H](C(C)C)O[C@@H]2C1CC1 returned ADAM17 inh 3, HGIII-sPLA2 inh -2, ADAM10 inh -3 and proKLK7 act 0.
Screening Cc1csc(NC(=O)c2cc3c(s2)-c2ccccc2OC3)n1 returned ADAM17 inh -402, HGIII-sPLA2 inh -1, ADAM10 inh inactive, proKLK7 act -602 and CendR NRP1 mod 5.
`COc1ccc(-c2nn(-c3ccccc3)cc2C(=O)Nc2cccc(S(=O)(=O)NC3=NCCC3)c2)cc1` gave ADAM17 inh 2, HGIII-sPLA2 inh -36, ADAM10 inh 24*, proKLK7 act 0, CendR NRP1 mod 6, ADAM10 confirm 7 and ADAM17 ctr 1.
